# Among all 69,000 compounds or so, about 8,600 (12%) showed an effect of 50% or more. This excerpt belongs to a sample that is enriched for strong results.
# Test system: Plasmodium berghei
# Test: Screen against P. berghei liver stage (PbLuc), transformed with Luciferase, at 10uM
# Assay type: functional, HepG2
# Conditions: tested at 10 uM
row,SMILES,INHIBITION [%]
1,CC(=O)Nc1cc(C2CC2)nn1-c1nc(C)c(C)c(=O)[nH]1,72.4
2,CCC(O)CN1CCN(C(=O)c2ccc3c(c2)COC3)CC1 (configuration not stated),-9.37
3,CNC(=O)C1CN(C(=O)Cc2ccc(OC)cc2)Cc2cn(C)nc21 (configuration not stated),-6.51
4,O=C(CO)N1CC2(CCN(c3ccccc3)C2)C1,-34.6
5,Cc1noc([C@H]2C[C@H]3CN(C(=O)C4CCOCC4)CC[C@@H]3O2)n1,59
6,CC(=O)c1c(C)nn(S(=O)(=O)c2ccc(C)c(C)c2)c1C,4.97
7,CC(C)COC1CCN(S(=O)(=O)Cc2cccc(F)c2)CC1,20.9
8,Cc1nc(N2CCCC2)nc2c1CN(C(=O)N1CCOCC1)CC2,34.9
9,CCCn1ncc(C(=O)N(CCOC)Cc2c(C)nn(CC)c2C)c1C,-89.3
10,CCN(C(=O)Nc1cc(C)on1)C(C)c1cccc(O)c1 (configuration not stated),-2.43
11,O=C(c1ccc(F)cc1)N1CCC2(CC1)CC(N1CCOCC1)C2,-24.5
12,C[C@@H]1CN(c2ccc(Cl)cn2)C[C@@]1(O)C1CC1,25.145
13,CC1COCCN1C(=O)c1cnccn1 (configuration not stated),53.5
14,Cn1nnc2c1CCN(Cc1ccccn1)C2COCc1ccccc1 (configuration not stated),21.3
15,CS(=O)(=O)NC1CCCN(C(=O)NCc2cccc(F)c2)C1 (configuration not stated),29.4
16,Cc1nccn1CC1CCN(C(=O)c2cccs2)CC1,14.2
17,CCn1ncc(S(=O)(=O)NC(C)c2cc(OC)ccc2OC)c1C (configuration not stated),32.3
18,CC[C@@H](Cn1ncc2ccccc2c1=O)NC(=O)c1cnccn1,-3.94
19,Cn1cccc1C(=O)N1CCCC(Cn2cc(CO)nn2)C1 (configuration not stated),-2.39
20,CN(C)c1ncnc2c1CCN(CC1CCOC1)CC2 (configuration not stated),19.9
21,CC(C)(C)OCC1CN(Cc2cccs2)S(=O)(=O)c2cnccc2O1 (configuration not stated),10.9
22,CC(C)CN1Cc2c(C(=O)NC3CC3)ncn2-c2ccccc2S1(=O)=O,50.9
23,CNC(=O)C1(c2cnccn2)CCCN1C(=O)c1ccccc1C (configuration not stated),30.4

row,SMILES,INHIBITION [%]
1,CN(C)CCN(C)c1nc(CCc2ccccc2)nc2c1cnn2C,-13.4
2,O=C(NCCCOc1cccnc1)c1cn(Cc2ccccc2F)nn1,12.9
3,CC(Cc1cncs1)Nc1ncnc2cccc(F)c12 (configuration not stated),66.9
4,c1coc(CN2CCc3onc(Cn4cccc4)c3C2)c1,20.1
5,Nc1nc(CCNc2ncnc3c2CCN(C(=O)C2CC2)C3)cs1,-66.7
6,CC1CN(C)CCN1C(=O)COc1cccc(Oc2ccccn2)c1 (configuration not stated),61.2
7,Cn1ccnc1C(=O)N1CCC2(CCN2Cc2ccc(F)cc2)C1 (configuration not stated),25.8
8,Cc1nc(CN2C[C@@H]3COC[C@]3(COCC(=O)N(C)C)C2)cs1,43.1
9,CC(Sc1nnnn1C1CCOCC1)C(F)(F)F (configuration not stated),52.8
10,CC(C)CCNC(=O)c1ccc(-n2cnc3ccccc3c2=O)cc1,26.8
11,c1cncc(COCC2C[C@@H]3OCCN(Cc4cccnc4)[C@H]3C2)c1 (some centres not stated),23.6
12,Cc1ccc(-c2nc(CN3CCn4c(C)nnc4C3)cs2)o1,-31.8
13,COCCCNC(=O)Nc1cccc2c1CCN(S(C)(=O)=O)C2,17.5
14,Cn1ncc2c(N3CCN4CCCCC4C3)nc(C3CCCC3)nc21 (configuration not stated),-24.8
15,Cc1noc(C)c1-c1cccc(C2CN(CC(=O)N(C)C)CCO2)n1 (configuration not stated),24.35
16,CN1CCC(N(C)C(=O)Nc2ccc(Cl)cc2)CC1,-5.64
17,Cc1noc(C)c1CN1CC2(CCN(Cc3c[nH]cn3)CC2)CC1=O,-27.6
18,c1cncc(OCc2noc3c2CN(Cc2ccco2)CC3)c1,38.5
19,Cn1ncc2c1CCCC2NCc1ccc(Br)s1 (configuration not stated),35.3
20,CCNC(=O)CCc1c(C)nc2cc(O)nn2c1C,55.9
21,CCc1ccc(CNC(=O)c2ccc(N3CCOC3=O)cc2)s1,78.2
22,CCC(C)N(Cc1cccnc1)C(=O)c1ccc(OC)cc1O (configuration not stated),32.9
23,CC(=O)N[C@H]1CN(S(=O)(=O)N(C)Cc2ccccc2)C[C@@H]1C1CC1,64.4

row,SMILES,INHIBITION [%]
1,Cn1cncc1CN1CCC2(CCCN2c2ncccn2)CC1,16.9
2,O=C(c1cn(CC(=O)N2CCCCCC2)c2ccccc12)C1CC1,27.8
3,CC(=O)N1C[C@H]2CC[C@@H](C1)N(S(=O)(=O)c1ccc(F)cc1Cl)C2,-10.2
4,O=S(=O)(c1ccc(F)cc1)N1CCCC1c1cc[nH]n1 (configuration not stated),33.7
5,O=C(N1CCCC1)N1CCC2(CC1)COCCN(Cc1cccnc1)C2,41.6
6,COCC(=O)Nc1cnc(N2CCOCC2)nc1,26.9
7,COc1ccccc1N1CCN(C(=O)Cn2nc(C)c(Cl)c2C)CC1,-29.2
8,Cc1nc(CNC(=O)c2cc(COc3cccc(F)c3)[nH]n2)n[nH]1,10.1
9,CCC(=O)N1CCCC(C(=O)c2cnn(-c3ccc(F)cc3)c2N)C1 (configuration not stated),56.3
10,Cc1[nH]nc(CCC(=O)NCC2CCCN(C3CCCC3)C2)c1C (configuration not stated),41.6
11,Cc1nc2ccccc2nc1NCc1cccc(OCC2CCCO2)c1 (configuration not stated),83.9
12,c1cc(N2CCCC2c2cnccn2)ncn1 (configuration not stated),-3.31
13,CCN(C)S(=O)(=O)NCC1CCN(Cc2ccccc2C)CC1,24
14,COc1ccccc1Cc1cc(O)nc(NC(C)CN(C)C)n1 (configuration not stated),9.63
15,O=C(c1cc(=O)c(OCc2ccccc2F)co1)N1CCCC1,-51.9
16,CCNc1c(NC(=O)NCCOC)c(=O)oc2ccccc12,69.9
17,CC(C)c1noc(CCNC(=O)N2CCSC(C(C)C)C2)n1 (configuration not stated),37.9
18,CC(C)N1[C@H](CN2CCCC2)C[C@@H]2CN(C(=O)c3ccoc3)CC[C@@H]21,15.9
19,COc1ccc(NC(=O)c2nc3ccccc3n(C)c2=O)c(OC)c1,3.19
20,Nc1cc(C(=O)NCC2CCN(CCc3ccccc3)C2)ccn1 (configuration not stated),37.2
21,COCCn1cnnc1CNc1cc(C)nc2c(C)c(C)nn12,15.5
22,CCOC(=O)C1CC2(CCOCC2)N2CCC(=O)N12 (configuration not stated),20.7
23,CCNC(=O)N1CCC(NC(=O)NCCc2ccc(C)cc2C)C1 (configuration not stated),51.7

row,SMILES,INHIBITION [%]
1,CNC(=O)c1cc(S(=O)(=O)C(C)C)cs1,24.1
2,CN(C)Cc1cccc(-c2cccnc2C(=O)NCC2CC2)c1,18.4
3,Cc1ncc(CN2CCC3(CC2)CC(=O)N(C)C3)cn1,55.9
4,Cn1cc(C(=O)N2CCCC(Cc3cnccn3)C2)cn1 (configuration not stated),-12.2
5,O=C1CN(S(=O)(=O)c2ccc(F)cc2)CC(O)CN1CC1CC1 (configuration not stated),4.07
6,Cc1noc(C2CCC3(CCN(C(=O)c4sccc4C)CC3)O2)n1 (configuration not stated),-54.7
7,COc1ccc(-c2cc(C3CCNCC3)nc(C)n2)cc1,-29.9
8,Cn1cccc1C(=O)N1CCC2(CCCN2S(C)(=O)=O)CC1,28.2
9,CC(C)c1noc(C(C)S(=O)(=O)CC(=O)N2CCCC2)n1 (configuration not stated),37.9
10,Cc1noc(C)c1CN1CCC2(CC1)CC(Oc1cccnc1)CO2 (configuration not stated),21.6
11,COc1cc(CNC(C)Cn2cccn2)cc2c1OCO2 (configuration not stated),12.6
12,c1ccc(OCc2cscn2)c(CNC2CCc3ncnn3C2)c1 (configuration not stated),3.1
13,O=C(Nc1nnc(C2CC2)s1)NC1CCOc2ccccc21 (configuration not stated),54.4
14,O=C(O)[C@]12CCCN(Cc3ccco3)C[C@H]1CN(c1ncccn1)C2,42.6
15,CCC(CO)N(Cc1ccsc1)CC1CC1 (configuration not stated),50.7
16,CCc1ccc(C(=O)Nc2ccc3c(c2)N(C)CCN(C)C3)o1,66.9
17,CCCS(=O)(=O)N1CCC2(CCN(Cc3cccc(F)c3)C2=O)C1 (configuration not stated),16.8
18,CC(=O)Nc1c(C)cnn1Cc1cc(F)ccc1F,-8.21
19,O=C(c1cnco1)N1CCCC(Cc2cccc3ncccc23)C1 (configuration not stated),51.2
20,Cc1cccc(CN2Cc3[nH]nc(COCCO)c3C2)n1,29
21,CCn1cc(CN2CCC(CNC(C)=O)CC2)cc1C#N,24.2
22,CNCC(=O)N1CC(c2cc(Nc3nc(C)cs3)nc(C)n2)C1,-47.8
23,COc1ccc(C(=O)NCCN(C)C)c(I)c1,-0.217

row,SMILES,INHIBITION [%]
1,CC(=O)N1CC(C(=O)Nc2cccc(OC(F)F)c2)C1,26
2,O=S1(=O)CCC(CNS(=O)(=O)N2CCc3ccccc3C2)C1 (configuration not stated),52.2
3,COc1ccccc1COCC(O)CN(C)Cc1cccc(Cl)c1 (configuration not stated),24.6
4,Cc1cc(F)c(C(C(=O)O)N2CCN(Cc3ccccn3)CC2)cc1Cl (configuration not stated),66.6
5,CC(NC(=O)NCc1cccc(F)c1)(C(=O)O)c1ccco1 (configuration not stated),4.52
6,CC(NC(=O)NCc1ccoc1)c1ccc2c(c1)CCC(=O)N2 (configuration not stated),36.4
7,Fc1ccccc1CN1C[C@@H]2CN(Cc3cccnc3)CCO[C@@H]2C1,27.5
8,COc1ccc(C[C@H]2CN(C3CCOCC3)CC[C@H]2OCC2CC2)cc1,-24.5
9,CN1CCCCC[C@@H]2[C@@H]1[C@H](c1ccccc1)CN2C(=O)c1cccnc1,47.2
10,CCN1C(=O)CCCC12CCCN(C(=O)c1ccoc1C)C2 (configuration not stated),32.1
11,c1coc(CN2CCOC3(COCCN(Cc4ccncc4)C3)C2)c1 (configuration not stated),31.7
12,CCCN1CCN(C(=O)c2cccnc2)CC1,64.7
13,CC(C)(NC(=O)CCc1ccco1)c1ccc2c(c1)OCCO2,10.6
14,CC(C)=CCN1C[C@@H]2CC[C@H]1CN(C(=O)c1ccc3c(c1)OCO3)C2,33
15,CCCn1cc(-c2cc(C(=O)N(C)C)c3ccc(OC)cc3n2)cn1,29.85
16,C[C@@H]1CN(C(=O)[C@H]2CCCO2)C[C@]12CCN(c1ccsc1)C2=O,49.7
17,Cc1cc(NC(=O)Cn2ccccc2=O)n(C)n1,11.5
18,CCC(=O)NC1CCN(c2cccc(CC)c2)CC1,50.4
19,c1ccc2oc(CN3CCOC(Cn4cccn4)C3)nc2c1 (configuration not stated),-51.5
20,CCN(CC)S(=O)(=O)N(Cc1ccccn1)Cc1ccccc1C,61.3

# Source: ChEMBL document CHEMBL4513216, “Probing the Open Global Health Chemical Diversity Library for Multistage-Active Starting Points for Next-Generation Antimalarials” (ACS Infect Dis, 2020)
